Test results: PubChem BioAssay AID602295 (Broad Institute, 2012)

These molecules were tested against Mitogen-activated protein kinase 3 (Homo sapiens) (UniProt P27361) (assay: ERK1 kinase inhibitors, dose response, selectivity assay for Dyrk1A inhibitor NFAT project, biochemical, ADP-Glo luminescence, cherry pick, set 2 (AID 602295)). Details: 120 min; series mostly up to 10 µM; activity change, negative = inhibition: at the top concentration;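 active means every separate test run called active, meaning the signal drops and a potency is fitted within twice the top valid dose; inconclusive means runs disagree, poor fit, or flat partial inhibition; inactive means all runs inactive, flat, opposite direction or too weak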.
Chain of Mitogen-activated protein kinase 3 (Homo sapiens) (P27361 whole entry, looked up): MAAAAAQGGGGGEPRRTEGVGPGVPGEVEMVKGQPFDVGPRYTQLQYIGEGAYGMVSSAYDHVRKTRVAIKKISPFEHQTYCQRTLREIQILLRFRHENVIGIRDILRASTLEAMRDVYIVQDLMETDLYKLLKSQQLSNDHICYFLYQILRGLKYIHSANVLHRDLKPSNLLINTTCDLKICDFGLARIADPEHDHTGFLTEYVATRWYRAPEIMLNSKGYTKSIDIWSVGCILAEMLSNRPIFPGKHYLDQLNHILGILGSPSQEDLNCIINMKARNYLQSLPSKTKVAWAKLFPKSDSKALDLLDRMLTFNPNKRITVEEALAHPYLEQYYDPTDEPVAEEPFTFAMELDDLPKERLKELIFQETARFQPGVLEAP

Activity change, negative = inhibition, inactive:
c1csc(CNc2ncnc3ccc(-c4ccoc4)cc23)c1 37.5%
CCCNc1ncnc2ccc(-c3ccc4c(c3)OCO4)cc12 1.11%
COCCNC(=O)c1ccc2c(c1)nc(C)n2-c1cccc(F)c1 18.5%
O=C(Nc1nc2ccc(Cl)cc2s1)C1CCCO1 (configuration not stated) -21.8%
COc1ccc(C(=O)c2sc(Nc3ccccc3F)nc2N)cc1 -20.3%
c1cncc(CNc2nccc(-c3ccc4[nH]ncc4c3)n2)c1 -16.2%
O=C(Nc1nc(-c2ccc3c(c2)OCCO3)cs1)c1ccco1 22.4%
COc1ccc(-c2cc(NCCc3ccncc3)n3ncnc3n2)cc1 -2.17%
FC(F)(F)c1cccc(Nc2nccc(-c3ccc4c(c3)OCO4)n2)c1 5.81%
Cc1nc(N)sc1-c1csc(Nc2ccccc2)n1 -26.4%
O=C(NCc1ccco1)c1sc2ccccc2c1Cl 10.5%
c1nc(NCC2CCCO2)c2cc(-c3ccc4c(c3)OCO4)ccc2n1 (configuration not stated) 30.9%
Cc1nc(CNc2ncnc3ccc(-c4ccoc4)cc23)cs1 30.8%
O=C(O)COc1ccc(/C=C/c2nc3ccc([N+](=O)[O-])cc3s2)cc1 -12.7%
CC(=O)Nc1ccc(Nc2cc(C)nc3c(-c4ccccc4)cnn23)cc1 -6.73%
Cc1ccc(CNc2ncnc3ccc(-c4ccoc4C)cc23)o1 -4.8%
COc1cccc(NC(=O)c2sc(NC(=O)c3ccncc3)nc2C)c1 -10.8%
Cc1ccc(CNc2ncnc3ccc(-c4ccc5c(c4)OCO5)cc23)o1 12.1%
Cc1c(-c2ccnc(NCc3cccnc3)n2)sc(=O)n1C -13.9%
NC(=O)c1c(NC(=O)c2ccc(N3C(=O)CCC3=O)cc2)sc2c1CCCC2 -13%
CCN(Cc1cccs1)c1ncnc2ccc(-c3ccc4c(c3)OCO4)cc12 13.5%
c1nc(NCC2CCCC2)c2cc(-c3ccc4c(c3)OCO4)ccc2n1 13.2%
CN(C)S(=O)(=O)c1ccc(Cl)c(C(=O)Nc2cccc3ncccc23)c1 4.43%
O=C(COc1ccccc1)Nc1cccc(-c2cn3cccnc3n2)c1 -13.8%
Clc1ccc(CNc2ccnc(-c3ccc4[nH]ncc4c3)n2)cc1Cl 12.2%
Fc1cccc(Nc2nc(-c3ccncc3)nc3ccccc23)c1 10.8%
CC(=O)Nc1cccc(NC(=O)c2cc3ccccc3o2)c1 13.8%
Clc1ccc(CNc2nccc(-c3ccc4[nH]ncc4c3)n2)cc1Cl 6.86%
Cc1ccc(CN(C)c2ncnc3ccc(-c4ccc5c(c4)OCO5)cc23)o1 21.6%
Cc1ccsc1CN(C)c1ncnc2ccc(-c3ccc(CO)o3)cc12 8.68%
Cc1noc(CN(C)c2ncnc3ccc(-c4ccc5c(c4)OCO5)cc23)n1 24.3%
CSCC(=O)Nc1nc(-c2ccc3c(c2)OCCO3)cs1 -19.7%
